From the supplement of paper PMC6555819 come the findings set out here.

The subject of the experiment is VDR:RXRa (NR concentration 270 nM, RXRa partner concentration 90 nM). Briefly: PBM binding z-score (relative to random genomic background probes); higher = stronger binding; sequences stand for … in GC…GCGATTGACAGCGTAGAATGAAGG
As for the experimental part:
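Protein-binding microarray (Agilent 4x180K custom design, double-stranded 60-nt probes: 5' GC cap, 34-nt variable region, 24-nt constant primer region; full probe sequence given). Purified or IVT nuclear receptor:RXRα heterodimers (3:1 NR:RXRα, mostly 270:90 nM) or homodimers were incubated for 1 h in PBS with 2% milk and no ligand, then detected with Alexa488 antibodies. Fluorescence from o1-orientation probes (~5 replicates averaged) was converted to z-scores against 500 random hg19 background probes. Variable regions are seed direct-repeat (DR0–DR5) sites, all their single-nucleotide variants and half-site ablations.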
As for TCGAGTAGGTTACCCATGGGGCATTCAGCTTTCT, the PBM binding z-score is -0.0423.

Sequence CAAACTAAGTCAAAGGTCAAAGTCGAGCCAACCA gave a PBM binding z-score of 5.35.

For ACAGACAGGTGATGCAGGTAACTCAGGCTATCAT, the PBM binding z-score was -0.283.

Regarding ATACCAAGGTGATCGTGAGCTCGTTGATACTAAC, the PBM binding z-score is -0.0163. To TCTTGTCGATCAACAGGAGGTTAAGAAAGATCGA belongs 0.427; to CGTCCAAGTTCATAGGAGGTCAGTGAAGACAGAT, 5.91.

As for CCTGCTAGGTCATGGTCAGCAAATCTACAGTATG, the PBM binding z-score was 1.48.

Turning to ATCTCTAGGTAATCAAGTTCAGTGAATGCCGAAC, the PBM binding z-score came out at 4.21. Under GCTAGAAGGCCATTTGGGTCACTCAATGACGGGC stands 1.82; under TCTTGTAGTTCAGCAGGTTAAGAAAGCTGGCCAA, 1.78.

With TGTTAAAGTTCAAAGGTAACGTAAGTATCCACAC, the PBM binding z-score is 4.87.

Turning to CGTCAAAGTTAAACTAAGGTAACGTAAAGCACGC, the PBM binding z-score is 0.371.

On to CAGACTAGGTCAAGGTCAAAGTCGGTTTGTGCCA, for which the PBM binding z-score worked out at 5.15. Regarding TCATATAGTTAAAGGTGAAAGTCGAACGATATGA, the PBM binding z-score came to 1.2.

With CAGACTGGGGCAGAAAGGTTACCATACCATCCGG, the PBM binding z-score is 1.44. In the case of CCGAGTGGGGCATAAGGTTACCATAAGCCAGCCC, the PBM binding z-score was 0.143.

For the sequence CAAACTAGGTCACGGGAAGGTCAAAGTCCGCATG, the PBM binding z-score was found to be 6.27. Consider CTCGAAAGGTCGTGCCCAGGTGAGTATACCAAAC, for which the PBM binding z-score is 3.33. In turn, GGAACGAGGGCAAAGTTGATACCATCTGTCGACG returned a PBM binding z-score of 1.48. With CCTTTTAGTTGACCATAAGGGCAACCGAAGCTCG, the PBM binding z-score came to 1.28. Sequence TAGGCTAGGTCATTGGGCCAGTATAGTACGCATC came in with a PBM binding z-score of 2.03. GCTTGTGGATCAAGGTTAAGAAAGACTAAGCTAA: the PBM binding z-score was determined as 0.111. Under CCGATTGGGGCAAAGGTTACCATACTCAGTACGA stands 1.6; under CCAGACAGGTGAGAGGTAACTCAGTCTGGTACGC, -0.0647.

CCTATTAGTTGACCATAAGGGCAAACGAAGCTCG yielded a PBM binding z-score of 0.834. Under CGAACTACGTCATTGACAGGACAGTGAATAGTAA stands -0.122; under GGAACGAGGGCATTCGAGTTAATAGCATGGCGAT, 2.35. TGTCAAAGTTCAAAGGTAACGTAAGTATCCACAC registered a PBM binding z-score of 5.1.

In turn, CTGACTGGGGCAAGGTTACCATAACGCACAGCCA returned a PBM binding z-score of 0.261. CCTCGGAGGACAGAAGGTCCGAGCTGTCCGCTTT gave a PBM binding z-score of -0.656. To CCTTACGGGTCACTCCAGGTTATAGCGTCGGAGT belongs 4.14; to ATCGAAAGGTCGAGGTGAATATAGAGAAAGGGAA, 2.45. Take TAGCCTAGGTCATTCACGGGCCAGTATAGAAAGC: the PBM binding z-score was 2.28. Turning to TAGCCTAGGTCATATCGGGCCAGTATACGCTATA, the PBM binding z-score is 2.28. TCGAGTAGGTTACCAATGAGGCATTCAGCTTTCT had a PBM binding z-score of -0.192.

Sequence TCATATATGTAATACAGGTGAAAGTCGGCATCTA had a PBM binding z-score of 0.899. In turn, ATATGTCGGTTAGCTGGGGTCATTCAGACTAGGC yielded a PBM binding z-score of 5.12. With ATACCAAGGTGATCGTGACGTCGTTGATACTAAC, the PBM binding z-score was found to be 0.156. In turn, ACAGACAGGTCATGAAGGTAACTCAGGCTATCAT showed a PBM binding z-score of 4.55. In turn, GTACCAATGTGAATAGGTCGTTGATGAGTAGGCG returned a PBM binding z-score of -0.000523.
